Data from PubChem BioAssay (NCI).
The panel holds about 83,000 compounds, 20% with a hit somewhere; the sample as a whole holds those more often.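 Compound tested at a single concentration for 48 hours in 96-well plates; a percent growth value below 10 was scored as active.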 Calls of active or inactive are those of the source.

What follows are compounds tested on HL-60(TB) leukemia (assay: NCI-60 one-dose screen, 48 h (100 = growth as untreated, 0 = no growth, -100 = all killed)). Conditions: 10 µM unless noted.

| SMILES | growth |
| --- | --- |
| COc1ccc(-c2nn(-c3cccc(NC(=O)c4ccc(N5CCOCC5)c(C(F)(F)F)c4)c3)cc2-c2ccncc2)cc1Cl | 38.1% (inactive) |
| O=C(CI)NCCNc1cccc2c(S(=O)(=O)O)cccc12 | 105% (inactive) |
| CCN(CC)CCCCCCNc1cc(OC)c(Cl)c2cccnc12 | 119% (inactive) |
| CCCCCCN(CCCCCC)CCCNc1nccc2ccccc12 | -1.22% (active) |
| COc1ccc(/C(=C\c2ccc3c(c2)OCO3)C(=O)Nc2nc3ccccc3s2)cc1 | 101% (inactive) |
| O=Nc1c(-c2c(O)[nH]c3ncccc23)[nH]c2ccccc12 | 125% (inactive) |
| O=C(Nc1ccc(Br)cc1F)c1cc(I)ccc1O | -33.3% (active) |
| CN1CCN(Cc2ccc(NC(=O)c3cncc(C#Cc4ccc(N)nc4)c3)cc2C(F)(F)F)CC1 | -38.5% (active) |
| O=C(c1ccc(F)cc1)C1CCN(CCn2c(=O)[nH]c3ccccc3c2=O)CC1 | 97.3% (inactive) |
| COc1ccc(/C(=C\c2cc(OC)c(OC)c(OC)c2)C(=O)N2CCCNCC2)cc1 | 96.4% (inactive) |
| CCCCCCCCCCCCCCCc1ccc(C(=O)C[n+]2ccccc2)cc1 | -69.3% (active) |
| COc1ccc(OC)c(C2C(C#N)=C(N)Oc3cc(O)ccc32)c1 (stereo not given) | 88.6% (inactive) |
| CO[C@H]1C[C@@H]2CC[C@@H](C)[C@@](O)(O2)C(=O)C(=O)N2CCCC[C@H]2C(=O)O[C@H]([C@H](C)C[C@@H]2CC[C@@H](O)[C@H](OC)C2)CC(=O)[C@H](C)C=C(C)[C@@H](O)[C@@H](OC)C(=O)[C@H](C)C[C@H](C)/C=C/C=C/C=C1C | 83% (inactive) |
| Cc1nc2c(c(-c3ccccc3)n1)Cc1c(ccc3ccccc13)O2 | 103% (inactive) |
| C1=C2CCCC3=Cc4ccccc4OC23Oc2ccccc21 | 8.47% (active) |
| COc1cc(C2=NNC(c3ccc(N(C)C)cc3)C2)cc(OC)c1OC (stereo not given) | -33.6% (active) |
| Cc1cc(C)n(C(=O)c2nn(-c3ccc(Cl)cc3)cc2O)n1 | 39.8% (inactive) |
| S=c1[nH]c2cc(Cl)ccc2s1 | 97.4% (inactive) |
| C=CC(=O)Nc1ccc(Nc2nccc(-c3ccc(N4CCCC4)c(C#N)c3)n2)cc1 | -71.8% (active) |
| Clc1ccc(-c2nnc(COc3ccccc3Cl)o2)cc1 | 120% (inactive) |

| SMILES | growth |
| --- | --- |
| CCCCCCCCCCCCCCCCCC1=NC(C)(C)CN1CC(C)O (stereo not given) | 61% (inactive) |
| CC(=O)N1N=C(c2ccc(Nc3nc(Nc4ccccc4)nc(Nc4ccccc4)n3)cc2)CC1c1ccccc1 (stereo not given) | 79.3% (inactive) |
| N/C(=N/N=C/c1ccccc1)N/N=C\c1ccccc1 | 44.2% (inactive) |
| Cc1nn(-c2ccccc2)c(-n2ccnc2)c1/C=N/Nc1nc(-c2ccc(F)cc2)cs1 | 94.4% (inactive) |
| COc1cccc(/C=N\NC(=O)c2ccncc2)c1O | 9.43% (active) |
| CC(=O)Nc1ccc(S(=O)(=O)n2ccc(-c3ccc4c(c3)CCC(C)(C)O4)n2)cc1 | 91.9% (inactive) |
| CC(=O)OC1Oc2cc(C)c(C)cc2-c2oc(=O)c(-c3cc4ccc(N(C)C)cc4oc3=O)cc21 (stereo not given) | 25.6% (inactive) |
| NS(=O)(=O)Oc1ccc(NC(=O)C23CC4CC(CC(C4)C2)C3)cc1Cl | 100% (inactive) |
| COc1cc(C(=O)/C=C/c2c(-c3ccc(F)cc3)nc3ncccn23)cc(OC)c1OC | 30.9% (inactive) |
| CCCN(CCSSCCNc1nc(N(C)O)nc(N(C)O)n1)c1nc(N(C)O)nc(N(C)O)n1 | 88% (inactive) |
| N=C(N)c1ccc(-c2ccc(-c3ccccc3)s2)nc1 | 16.6% (inactive) |
| COc1ccc(/C=C/c2nc3ccccc3nc2/C=C/c2ccc(OC)cc2)cc1 | 105% (inactive) |
| O=C1Nc2ccc(Cl)cc2/C1=N/c1nc(-c2ccc(Cl)cc2)cs1 | -32.4% (active) |
| CC1(c2ccc3ccccc3c2)CCC(=O)O1 (stereo not given) | 92.7% (inactive) |
| COc1cc2cc(c1Cl)N(C)C(=O)C[C@H](OC(=O)[C@H](C)N(C)C(C)=O)[C@]1(C)O[C@H]1[C@H](C)[C@@H]1C[C@@](O)(NC(=O)O1)[C@H](OC)C=C/C=C(\C)C2 | -25.6% (active) |
| O=C(CCl)NCCNc1nccc(Nc2ccc(S(=O)(=O)Nc3ccccn3)cc2)n1 | 10.2% (inactive) |
| COc1cc(-c2nn(-c3ccccc3)cc2-c2ccnc(NCCNS(=O)(=O)c3ccc(Cl)cc3)n2)ccc1Cl | -35.9% (active) |
| CCOC(=O)/C=C(/C)Sc1cc(O)c2ccccc2c1O | 20.5% (inactive) |
| c1ccc(-c2c(-c3ccccc3)[n+](Cc3ccc4ccccc4c3)cn2Cc2ccc3ccccc3c2)cc1 | -67.1% (active) |
| O=C(Nc1ncc(Cc2ccccc2Cl)s1)c1ccc2c(c1)OCCO2 | -56.8% (active) |
